Several values for one entry are separate records, joined by “and”; a condition that tells them apart may be missing. Identical values can stand only once. Results filed as inconclusive are left out. Activity calls are given as the source filed them. Rule for the calls, unless noted: active = hit-call score of the fitted dose curve at least 0.9, where 1 is the maximum; inactive = score below 0.9.
Experiments:
[1] = BSK_3C_uPAR: BioMAP Diversity Plus: 3C Assay for Urokinase-type plasminogen activator receptor (uPAR) Biomarker Activity (AID 2282998); conditions: BioMAP 3C HUVEC, uPAR biomarker ELISA; actives raise or lower the signal
Procedure, shortened: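 Primary human umbilical vein endothelial cells, 3C system; surface uPAR measured by ELISA 24 h after dosing. Cytotoxicity via SRB total protein in parallel cultures; bidirectional fit against DMSO.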

[2] = BSK_3C_VCAM1: BioMAP Diversity Plus: 3C Assay for Vascular cell adhesion molecule 1 (VCAM1) Biomarker Activity (AID 2282999); conditions: BioMAP 3C HUVEC, VCAM1 ELISA, cytokine-stimulated; actives raise or lower the signal
Procedure, shortened: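 HUVEC primary cells, 24 h compound exposure; VCAM-1 by ELISA; gain/loss of signal fitted bidirectionally vs DMSO baseline.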

[3] = BSK_4H_Eotaxin3: BioMAP Diversity Plus: 4H Assay for Eotaxin 3 Biomarker Activity (AID 2283000); conditions: primary human endothelial cells (HUVEC); actives raise or lower the signal;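 for outcome: CCL26 protein level quantified by ELISA in parallel with SRB cytotoxicity check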
Procedure, shortened: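 HUVEC, 24 h post-dose, ELISA for Eotaxin-3/CCL26. Gain or loss of signal fitted bidirectionally vs DMSO baseline.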

[4] = BSK_3C_Proliferation: Cell Proliferation Assessment in the BioMAP Diversity Plus: 3C Assay (AID 2283006); conditions: primary human endothelial cells (HUVEC);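 for AC50: potency may reflect either rise or fall in cell number versus DMSO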
Procedure, shortened: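 Proliferation as total protein: sulforhodamine B (0.1%) stain of TCA-fixed subconfluent human umbilical vein endothelial cells, absorbance 560 nm, 48 h after dosing. Activity fitted in both directions against DMSO baseline.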

[5] = read-out: Interleukin-1 alpha (IL1a), IL1A (gene 3552); assay: BSK_BE3C_IL1a: BioMAP Diversity Plus: BE3C Assay for Interleukin-1 alpha (IL1a) Biomarker Activity (AID 2283016); conditions: primary human bronchial epithelial cells; actives raise or lower the signal
Procedure, shortened: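 IL-1a measured by ELISA after 24 h treatment of human primary bronchial epithelial cells, with gain or loss of signal fitted versus DMSO. Parallel cultures stained with SRB gauge overt cytotoxicity.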

[6] = read-out: Monocyte Chemoattractant Protein-1 (MCP1), CCL2 (gene 6347); assay: BSK_3C_MCP1: BioMAP Diversity Plus: 3C Assay for Monocyte Chemoattractant Protein-1 (MCP1) Biomarker Activity (AID 2283017); conditions: primary human endothelial cells (HUVEC); actives raise or lower the signal
Procedure, shortened: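 Primary human umbilical vein endothelial cells (3C system) were exposed to test chemical for 24 h, after which MCP-1 was quantified by ELISA. Activity was fitted bidirectionally against DMSO as negative control and baseline.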

[7] = read-out: Monocyte Chemoattractant Protein-1 (MCP1), CCL2 (gene 6347); assay: BSK_4H_MCP1: BioMAP Diversity Plus: 4H Assay for Monocyte Chemoattractant Protein-1 (MCP1) Biomarker Activity (AID 2283018); conditions: primary human endothelial cells (HUVEC); actives raise or lower the signal
Procedure, shortened: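 ELISA of MCP-1 (CCL2) 24 h after chemical dosing of HUVEC in the BioMAP 4H system. Gain or loss versus DMSO fitted; parallel SRB staining (560 nm) tracked overt cytotoxicity.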

[8] = read-out: Monokine induced gamma interferon (MIG), CXCL9 (gene 4283); assay: BSK_3C_MIG: BioMAP Diversity Plus: 3C Assay for Monokine induced gamma interferon (MIG) Biomarker Activity (AID 2283021); conditions: primary human endothelial cells (HUVEC); actives raise or lower the signal
Procedure, shortened: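 ELISA measurement of MIG in human umbilical vein endothelial cells 24 h after treatment. Cytotoxicity tracked by SRB staining in parallel cultures; gain or loss of signal fitted relative to DMSO.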

[9] = BSK_3C_SRB: Viability Assessment in the BioMAP Diversity Plus: 3C Assay (AID 2283023); conditions: primary human endothelial cells (HUVEC);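 note: fitted both ways against DMSO so a hit may be signal rise or drop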
Procedure, shortened: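 Primary human umbilical vein endothelial cells in the 3C system were read 24 h after compound dosing. Total protein was stained with 0.1% sulforhodamine B after 10% TCA fixation and read at 560 nm, with bidirectional fitting against DMSO as baseline.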

[10] = BSK_4H_SRB: Viability Assessment in the BioMAP Diversity Plus: 4H Assay (AID 2283027); conditions: primary human endothelial cells (HUVEC);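 note: cells exposed to compound for 24 h before staining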;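 for AC50: curves fitted both ways versus DMSO so AC50 may be loss or gain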
Procedure, shortened: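 HUVEC, 24 h post-dose; 10% TCA fix, 0.1% SRB stain, A560 nm. Total protein = overt cytotoxicity, parallel to biomarker read. Bidirectional fit vs DMSO baseline.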

[11] = BSK_BE3C_SRB: Viability Assessment in the BioMAP Diversity Plus: BE3C Assay (AID 2283028); conditions: primary human bronchial epithelial cells;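 for AC50: fitted both ways so AC50 may mark signal gain or loss versus DMSO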
Procedure, shortened: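 Human primary bronchial epithelial cells were exposed to test chemicals for 24 h. Total protein in parallel cultures was then measured by staining with 0.1% sulforhodamine B after 10% TCA fixation, with absorbance read at 560 nm. Activity was fitted bidirectionally against DMSO.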

[12] = read-out: Monokine induced gamma interferon (MIG), CXCL9 (gene 4283); assay: BSK_BE3C_MIG: BioMAP Diversity Plus: BE3C Assay for Monokine induced gamma interferon (MIG) Biomarker Activity (AID 2283035); conditions: primary human bronchial epithelial cells; actives raise or lower the signal
Procedure, shortened: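 Dose cells (human primary bronchial epithelial), incubate 24 h, quantify MIG by ELISA, then fit concentration–response in both directions relative to DMSO control.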

[13] = read-out: Plasminogen activator inhibitor-1 (PAI1), SERPINE1 (gene 5054); assay: BSK_BE3C_PAI1: BioMAP Diversity Plus: BE3C Assay for Plasminogen activator inhibitor-1 (PAI1) Biomarker Activity (AID 2283037); conditions: primary human bronchial epithelial cells; actives raise or lower the signal
Procedure, shortened: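 PAI-1 was measured by ELISA in human primary bronchial epithelial cultures 24 h after chemical dosing, with cytotoxicity checked by SRB total-protein staining in parallel cultures. Activity was fitted in both directions relative to DMSO.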

[14] = read-out: Tissue plasminogen activator (tPA), PLAT (gene 5327); assay: BSK_BE3C_tPA: BioMAP Diversity Plus: BE3C Assay for Tissue plasminogen activator (tPA) Biomarker Activity (AID 2283041); conditions: primary human bronchial epithelial cells; actives raise or lower the signal;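 for outcome: tPA level quantified by ELISA one day after compound addition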
Procedure, shortened: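 tPA measured by ELISA 24 h after dosing human primary bronchial epithelial cells (BE3C system). Changes in either direction were fitted against DMSO. Parallel cultures were stained with SRB to flag overt cytotoxicity.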

[15] = read-out: Interleukin-8 (IL8), CXCL8 (gene 3576); assay: BSK_CASM3C_IL8: BioMAP Diversity Plus: CASM3C Assay for Interleukin-8 (IL8) Biomarker Activity (AID 2283042); conditions: primary human coronary artery smooth muscle cells; actives raise or lower the signal;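 note: IL-8 protein level quantified by ELISA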
[16] = target: Oxysterols receptor LXR-alpha (Homo sapiens) (UniProt Q13133); assay: ATG_LXRa_TRANS: Attagene TRANS-FACTORIAL HepG2 Assay for human Liver X Receptor alpha (LXRa) (AID 2282980; active = hit-call score of the fitted dose curve at least 0.9, where 1 is the maximum); conditions: HepG2 Attagene TRANS reporter, LXRa transactivation
Procedure, shortened: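 HepG2 cells were transiently transfected with multiplexed reporter units driven by chimeric LXRa–GAL4 fusion proteins, then dosed for 24 h. Reporter mRNA was quantified by RT-PCR, fluorescent labelling and capillary electrophoresis; gain of signal fitted against DMSO baseline.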

[17] = ATG_GATA_CIS: Attagene CIS-FACTORIAL HepG2 Assay for human GATA Binding Protein (AID 2282944); conditions: HepG2 GATA cis-element reporter, Attagene multiplex mRNA; actives raise or lower the signal
Procedure, shortened: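 HepG2 cells transiently transfected with multiplexed cis-element reporter units measure endogenous GATA activity; after 24 h compound exposure, reporter mRNA quantified by RT-PCR and capillary electrophoresis. Changes fitted in both directions vs DMSO.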

[18] = ATG_TAL_CIS: Attagene CIS-FACTORIAL HepG2 Assay for human TAL Basal Promoter (AID 2282966); conditions: HepG2 Attagene cis-factorial TAL promoter reporter; actives raise or lower the signal;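 note: background control endpoint measuring basal TAL promoter reporter mRNA not a specific factor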
Procedure, shortened: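 Transiently transfected HepG2 (cis-regulated reporter units), 24 h treatment, mRNA read by fluorescent CE after RT-PCR; bidirectional fit, DMSO baseline.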

[19] = target: human Peroxisome Proliferator-activated Receptor alpha (PPARa), PPARA (gene 5465) (UniProt Q07869); assay: ATG_PPARa_TRANS: Attagene TRANS-FACTORIAL HepG2 Assay for human Peroxisome Proliferator-activated Receptor alpha (PPARa) (AID 2283001; active = hit-call score of the fitted dose curve at least 0.9, where 1 is the maximum)
Procedure, shortened: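 HepG2, transient MRTU transfection, 24 h treatment. RT-PCR → FAM labelling → capillary electrophoresis. Fit vs DMSO, positive direction.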

[20] = target: Transcription factor Sp1 (Homo sapiens) (UniProt P08047); assay: ATG_Sp1_CIS: Attagene CIS-FACTORIAL HepG2 Assay for human Specificity Protein 1 (Sp1) (AID 2282961); conditions: HepG2 Sp1 cis-reporter transcription, actives raise or lower the signal
Procedure, shortened: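 Measures mRNA induction of an Sp1-linked reporter in HepG2 cells 24 h post-dosing. Multiplexed reporters read by RT-PCR and capillary electrophoresis; DMSO serves as negative control and baseline.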

Sequence of human Peroxisome Proliferator-activated Receptor alpha (PPARa), PPARA (gene 5465) (Q07869 whole entry, looked up): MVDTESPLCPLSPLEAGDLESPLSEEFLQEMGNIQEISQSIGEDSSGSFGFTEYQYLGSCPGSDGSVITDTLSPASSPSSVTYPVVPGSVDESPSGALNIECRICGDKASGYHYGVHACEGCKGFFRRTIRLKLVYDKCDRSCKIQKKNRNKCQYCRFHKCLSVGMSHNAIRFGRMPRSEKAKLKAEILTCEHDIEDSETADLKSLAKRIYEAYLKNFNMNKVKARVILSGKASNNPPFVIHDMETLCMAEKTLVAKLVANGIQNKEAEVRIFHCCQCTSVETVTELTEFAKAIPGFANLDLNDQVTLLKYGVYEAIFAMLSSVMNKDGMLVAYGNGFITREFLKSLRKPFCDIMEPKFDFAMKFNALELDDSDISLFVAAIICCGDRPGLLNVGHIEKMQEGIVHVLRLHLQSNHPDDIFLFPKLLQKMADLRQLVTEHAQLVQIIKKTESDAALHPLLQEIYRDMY
Sequence of Oxysterols receptor LXR-alpha (Homo sapiens) (Q13133 whole entry, looked up, the tested form may be a part): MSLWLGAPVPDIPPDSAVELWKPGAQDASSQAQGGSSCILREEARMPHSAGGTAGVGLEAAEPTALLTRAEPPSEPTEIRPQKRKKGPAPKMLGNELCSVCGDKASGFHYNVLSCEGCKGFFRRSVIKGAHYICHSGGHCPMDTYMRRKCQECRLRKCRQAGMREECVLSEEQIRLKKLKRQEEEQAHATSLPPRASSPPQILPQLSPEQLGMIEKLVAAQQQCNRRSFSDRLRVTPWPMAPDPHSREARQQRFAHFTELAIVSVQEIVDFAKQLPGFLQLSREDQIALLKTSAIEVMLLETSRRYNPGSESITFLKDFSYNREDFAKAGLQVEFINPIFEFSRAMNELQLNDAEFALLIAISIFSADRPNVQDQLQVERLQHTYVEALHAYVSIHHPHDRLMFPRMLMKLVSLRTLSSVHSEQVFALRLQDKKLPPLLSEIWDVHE
Sequence of Transcription factor Sp1 (Homo sapiens) (P08047 whole entry, looked up): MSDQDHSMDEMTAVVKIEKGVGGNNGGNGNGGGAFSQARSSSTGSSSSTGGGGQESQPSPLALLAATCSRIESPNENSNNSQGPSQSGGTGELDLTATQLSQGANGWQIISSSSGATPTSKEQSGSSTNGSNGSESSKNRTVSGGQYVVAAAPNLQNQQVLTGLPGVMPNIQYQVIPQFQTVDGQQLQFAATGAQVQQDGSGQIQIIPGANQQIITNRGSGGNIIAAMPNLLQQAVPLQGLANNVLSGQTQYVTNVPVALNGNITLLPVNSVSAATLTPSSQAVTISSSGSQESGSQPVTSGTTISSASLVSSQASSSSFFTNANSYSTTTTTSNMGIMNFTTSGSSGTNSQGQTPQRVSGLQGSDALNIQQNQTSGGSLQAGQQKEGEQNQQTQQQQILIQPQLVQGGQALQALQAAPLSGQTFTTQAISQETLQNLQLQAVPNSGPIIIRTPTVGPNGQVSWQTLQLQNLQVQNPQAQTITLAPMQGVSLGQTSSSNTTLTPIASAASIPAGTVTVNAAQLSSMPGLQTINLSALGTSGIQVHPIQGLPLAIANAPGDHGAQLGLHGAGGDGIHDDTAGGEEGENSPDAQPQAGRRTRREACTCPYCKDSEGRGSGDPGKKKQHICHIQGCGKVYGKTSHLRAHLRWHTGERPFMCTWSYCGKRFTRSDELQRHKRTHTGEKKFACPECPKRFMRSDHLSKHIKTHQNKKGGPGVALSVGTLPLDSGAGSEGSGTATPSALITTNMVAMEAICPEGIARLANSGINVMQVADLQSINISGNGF

For `CC(C)C1OCCN1CCOC(=O)NCCCCCCNC(=O)OCCN1CCOC1C(C)C` (configuration not stated), the outcome [1] was “inactive”, the outcome [2] was “inactive” and the outcome [3] was “inactive”. The outcome [4] was “inactive”, the outcome [5] was “inactive” and the outcome [6] was “inactive”. The outcome [7] was “inactive”, the outcome [8] was “inactive” and the outcome [9] was “inactive”. The outcome [10] was “inactive”, the outcome [11] was “inactive” and the outcome [12] was “inactive”. For the same molecule, the outcome [13] was “inactive”, the outcome [14] was “inactive” and the outcome [15] was “inactive”.
For `Nc1ccc(S(=O)(=O)Nc2cnc3ccccc3n2)cc1`, the outcome [16] was “inactive”.
With `O=C(C1CCCCC1)N1CC(=O)N2CCc3ccccc3C2C1` (configuration not stated) the outcome [17] was “inactive”, the outcome [18] was “inactive” and the outcome [19] was “inactive”.
With `O=[N+]([O-])c1cc(S(=O)(=O)Nc2ccccc2)ccc1Nc1ccccc1` the AC50 [1] was 26 µM (active) and 17.8 µM (active), the outcome [2] was “inactive” and the AC50 [3] was 26.6 µM (active) and 25.5 µM (active). For the same molecule, the AC50 [4] was 30.6 µM (active) and 30.9 µM (active), the AC50 [5] was 24 µM (active) and 30.5 µM (active) and the AC50 [6] was 32.3 µM (active) and 30 µM (active). For the same molecule, the AC50 [7] was 27.8 µM (active) and 20 µM (active), the outcome [8] was “inactive” and the AC50 [9] was 30.3 µM (active) and 30.8 µM (active). The AC50 [10] was 30.5 µM (active) and 31 µM (active), the AC50 [11] was 27.5 µM (active) and 31.7 µM (active) and the AC50 [12] was 31 µM (active) and 34.2 µM (active). The AC50 [13] was 24.7 µM (active) and 27.1 µM (active), the AC50 [14] was 34 µM (active) and 29.7 µM (active) and the outcome [15] was “inactive”.
In the case of `CNC(=C[N+](=O)[O-])NCCSCc1csc(CN(C)C)n1`, the outcome [17] is reported as “inactive”, the outcome [20] is reported as “inactive” and the outcome [16] is reported as “inactive”.
With `COc1ccc(C(=O)c2ccccc2O)c(O)c1` the AC50 [1] was 17.3 µM (active) and 20 µM (active), the outcome [2] was “inactive” and the AC50 [3] was 10 µM (active) and 14.4 µM (active). The AC50 [4] was 23.6 µM (active), the outcome [5] was “inactive” and the outcome [6] was “inactive”. For the same molecule, the outcome [7] was “inactive”, the outcome [8] was “inactive” and the AC50 [9] was 12.6 µM (active) and 13.7 µM (active). For the same molecule, the outcome [10] was “inactive”, the outcome [11] was “inactive” and the outcome [12] was “inactive”. The AC50 [13] was 24.5 µM (active) and 27.2 µM (active), the outcome [14] was “inactive” and the outcome [15] was “inactive”.
In the case of `Oc1cccc2ccccc12`, the outcome [1] is reported as “inactive”, the outcome [2] is reported as “inactive” and the AC50 [3] is reported as 13.7 µM (active). For the same molecule, the outcome [19] was “inactive”, the outcome [4] was “inactive” and the outcome [5] was “inactive”. For the same molecule, the outcome [6] was “inactive”, the outcome [7] was “inactive” and the outcome [8] was “inactive”. For the same molecule, the AC50 [9] was 8.23 µM (active), the outcome [10] was “inactive” and the outcome [11] was “inactive”. For the same molecule, the outcome [12] was “inactive”, the outcome [13] was “inactive” and the outcome [14] was “inactive”. The outcome [15] was “inactive”.
For `CO[Si](CCCNCCN)(OC)OC`, the outcome [17] was “inactive”, the outcome [20] was “inactive” and the outcome [19] was “inactive”.
With `O=C(O)c1cc(Cl)cc(Cl)c1O` the outcome [17] was “inactive”, the outcome [20] was “inactive” and the outcome [18] was “inactive”. For the same molecule, the outcome [19] was “inactive”.
For `CC(=O)OC(C)(C)Cc1ccccc1`, the outcome [17] was “inactive”, the outcome [20] was “inactive” and the outcome [18] was “inactive”. The outcome [16] was “inactive” and the outcome [19] was “inactive”.
In the case of `COc1ccccc1Oc1c(NS(=O)(=O)c2ccc(C(C)(C)C)cc2)nc(-c2ncccn2)nc1OCCO`, the outcome [1] is reported as “inactive”, the outcome [2] is reported as “inactive” and the AC50 [3] is reported as 7.97 µM (active) and 11.3 µM (active). The AC50 [4] was 28.2 µM (active) and 13.9 µM (active), the outcome [5] was “inactive” and the outcome [6] was “inactive”. For the same molecule, the outcome [7] was “inactive”, the outcome [8] was “inactive” and the outcome [9] was “inactive”. For the same molecule, the outcome [10] was “inactive”, the outcome [11] was “inactive” and the outcome [12] was “inactive”. For the same molecule, the outcome [13] was “inactive”, the outcome [14] was “inactive” and the outcome [15] was “inactive”.
With `CC(C)(C)NC(=O)[C@@H]1CN(Cc2cccnc2)CCN1C[C@@H](O)C[C@@H](Cc1ccccc1)C(=O)N[C@H]1c2ccccc2C[C@H]1O` the outcome [17] was “inactive”, the outcome [20] was “inactive” and the outcome [18] was “inactive”. The outcome [16] was “inactive”.
In the case of `COc1cccc(OC)c1C(=O)O`, the outcome [17] is reported as “inactive”, the outcome [20] is reported as “inactive” and the outcome [16] is reported as “inactive”.
For `COc1ccc2ccccc2c1`, the outcome [17] was “inactive”, the outcome [20] was “inactive” and the outcome [18] was “inactive”. For the same molecule, the outcome [16] was “inactive” and the outcome [19] was “inactive”.
